Screening data deposited in PubChem BioAssay by National Center for Advancing Translational Sciences (NCATS).
Rows were chosen to be rich in hits. Some 4.6% of all compounds tested hit in one or more screens of this group.
D1 agonist – activates the human D1 dopamine receptor. P21728. HEK293 T-REx D1 cells, calcium flux, agonist mode. activation, % at 2 µM. hit rate 1% among 360,000; note: 0% is about no effect
Target sequence (P21728 whole entry, looked up): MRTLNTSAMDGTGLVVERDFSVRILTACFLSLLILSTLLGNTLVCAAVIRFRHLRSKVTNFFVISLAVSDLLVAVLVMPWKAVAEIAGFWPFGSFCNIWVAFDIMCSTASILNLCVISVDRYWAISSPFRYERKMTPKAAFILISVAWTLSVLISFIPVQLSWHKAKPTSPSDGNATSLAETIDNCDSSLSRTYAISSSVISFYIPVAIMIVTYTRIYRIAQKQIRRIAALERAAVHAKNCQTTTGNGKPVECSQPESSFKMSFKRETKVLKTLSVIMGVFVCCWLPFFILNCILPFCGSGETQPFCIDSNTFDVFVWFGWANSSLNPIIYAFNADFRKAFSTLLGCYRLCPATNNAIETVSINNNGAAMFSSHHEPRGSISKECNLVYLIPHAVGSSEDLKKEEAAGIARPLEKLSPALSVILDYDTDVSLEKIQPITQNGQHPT
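Inducible HEK293 T-REx D1 cells, force-coupled to calcium signalling, were plated at 4000 cells/well with tetracycline and held overnight at 30 C. After no-wash calcium dye loading, compound-evoked calcium rise over 180 s flagged agonists.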
D1 antag – antagonists of human D1 dopamine receptor. P21728. HEK293 TREx D1 cells, calcium flux, dopamine EC80; hits give low values. activity change, negative = inhibition, % at 10 µM. hit rate 3.2% among 360,000. AID 504652; in the data active = activity change below about -30%; note: % is set by controls: 0 for no effect and ±100 for the full control effect
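HEK293 T-REx cells expressing inducible, force-coupled D1 receptor; no-wash Ca dye, 30–90 min RT. Cmpd → 180 s read at 1 Hz → EC80 DA → 180 s read.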
D1 potentiator – human D1 dopamine receptor positive modulation | hit rate 0.036% among 360,000 | P21728 | AID 504651 | potentiation, % at 10 µM | HEK293 TREx D1 cells, calcium flux, dopamine EC20 potentiation; in the data active = potentiation above about 30%; note: 0% is about no effect
TRHR ag – TRH receptor (human) agonism; P34981; hit rate 0.18% among 360,000; TRHR cells, calcium flux fluo-8, FDSS agonist mode; AID 493084; activation, % at 2 µM; note: 0% is about no effect
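Fluo-8-loaded TRHR cells; 10 s baseline, compound added, kinetic Ca2+ fluorescence read 1/s, agonist mode.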
TRHR enhancer – TRH receptor (human) allosteric enhancement; enhancement, % at 2 µM; TRHR cells, fluo-8 calcium fluorescence, EC20 TRH enhancement; hit rate 0.66% among 360,000; in the data active = enhancement above about 30%; note: 0% is about no effect
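Enhancer read-out: after compound pinning and an initial kinetic agonist-mode read, an EC20 of TRH (10 nM final) was injected and fluo-8 calcium signal (Ex 480/Em 530) followed at 1 s/cycle for 100 cycles in TRHR-expressing cells.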
Numbers without * were called inactive; ! = not active in a repeat. Cut-off read from the data, not from the text of the source, unless noted: active = activation above about 30%; inactive = the rest.

SMILES | D1 agonist | D1 antag | D1 potentiator | TRHR ag | TRHR enhancer
COC(=O)CNC(=O)c1nn(-c2cccc(OC)c2)c(=O)c2ccccc12 | 2 | -40* | -2 | 0 | 1
CCCC(C)NC(=O)c1cccc(Oc2ccccc2)c1 (stereo not given) | 33* | 6 | -5 | -2 | 6
O=C(c1ccccn1)N1CCN(S(=O)(=O)c2cccc(Br)c2)CC1 | -1 | 1 | 0 | 0 | -2
CC(=O)N1CCN(c2ccc(NC(=O)c3ccc4c(c3)OCCO4)cc2)CC1 | 0 | -27 | 0 | 0 | -1
C/C(CC(=O)N1CCN(C=O)CC1)=N\NC(=O)c1ccc(Cl)cc1 | 0 | 5 | -4 | 1 | -7
O=S(=O)(c1ccc(SCc2ccc(Cl)cc2)nc1)N1CCCC1 | 11 | -33* | -5 | 1 | -3
O=C(CCC(=O)c1cccs1)NCc1cccc(Cl)c1 | -1 | -3 | -3 | -1 | 12
O=C(c1ccco1)N1CCN(C(=O)C2CC(=O)N(c3ccccc3)C2)CC1 (stereo not given) | 1 | 13 | 1 | 1 | 5
CCOC(=O)C1(Cc2cccc(OC)c2)CCN(CC(O)CO)CC1 (stereo not given) | 1 | -44* | -6 | -1 | -3
O=C(CCN1C(=O)CSc2ccccc21)Nc1cccc(C(F)(F)F)c1 | -1 | -15 | -1 | 0 | 1
CCC1(CC)NC(=O)N(CC(=O)Nc2ccc(S(=O)(=O)N3CCOCC3)cc2)C1=O | 4 | -25 | -10 | 0 | 10
Cc1c(NC(=O)C(C)OC(=O)CCc2c[nH]c3ccccc23)c(=O)n(-c2ccccc2)n1C (stereo not given) | -2 | -8 | -4 | -1 | 12
CCCN1C(=O)/C(=C\C=C2/Sc3ccccc3N2CCO)SC1=S | 30* | 2 | -5 | 14 | -2
COC(=O)c1ccc(N(CC(=O)NC2CCCC2)C(=O)CNC(=O)c2cccs2)cc1 | 1 | 21 | 30* | 0 | 4
COc1ccc(-c2noc(CN(C(=O)c3cccs3)C(C)C)n2)cc1 | 37* | -4 | -1 | 0 | -3
CCN(Cc1ccccc1)S(=O)(=O)c1ccc(S(=O)(=O)N(Cc2cccc(OC)c2)CC2CCCO2)cc1 (stereo not given) | 31* | 12 | -3 | 6 | 4
Cc1nn2c(C)c(C(=O)NCC(C)c3ccccc3)cnc2c1-c1ccccc1 (stereo not given) | 1 | 3 | 1 | 0 | 35*
CCN(CC(=O)NCc1ccc(Cl)cc1)C(=O)CSc1ccccc1F | 2 | -5 | -10 | 0 | -4
COc1ccc(OC)c(NC(=O)c2c(NCc3ccc(OC)c(OC)c3)sc3c2CCC(C)C3)c1 (stereo not given) | 0 | 1 | -3 | 1 | 2
N#C/C(=C\c1ccc(N2CCOCC2)o1)c1nc2ccccc2[nH]1 | 64* | -20 | -2 | 0 | 3
Cc1cccc2sc(N(CCCN(C)C)C(=O)CN3C(=O)c4ccccc4C3=O)nc12 | 33* | -9 | -2 | 1 | 4
O=C(CSc1ccccc1)Nc1cccc(S(=O)(=O)N2CCCC2)c1 | 5 | -32* | -2 | -1 | 4
CC(=O)c1cn(N(C)c2ncc(C(F)(F)F)cc2Cl)c(=O)[nH]c1=O | 1 | 2 | -4 | 0 | 2
CCN(CC)P(=O)(Nc1ccc([N+](=O)[O-])cc1)c1c(C)nn(CCC#N)c1NC(=O)c1ccc(Cl)cc1 (stereo not given) | 2 | 23 | -6 | 1 | -2
Cc1ccc(Cl)cc1NC(=S)N(CCCN1CCOCC1)Cc1ccco1 | 3 | -52* | -12 | 0 | 0
SMILES | D1 agonist | D1 antag | D1 potentiator | TRHR ag | TRHR enhancer
CC(C)c1ccc(OCc2ccc(C(=O)N(C)C)o2)cc1 | 10 | -32* | -3 | 0 | 0
CCC(C)NC(=O)CCCn1c(=O)c2cccn2c2ccccc21 (stereo not given) | 2 | -4 | -4 | 0 | 10
Cc1cccc(Oc2ncnc3oc(-c4ccccc4)cc23)c1C | 1 | -81* | -11 | 0 | -7
CCOC(=O)c1c(C)[nH]c(C)c1C(=O)CSc1nc2ccccc2c(=O)n1-c1ccc(C)cc1 | 2 | -2 | 6 | 0 | 7
CN(CC(O)COc1ccc2ccccc2c1)C1CCCCC1 (stereo not given) | 32* | -3 | -8 | 2 | -7
O=C(O)c1ccc(CS(=O)c2cccc(C(F)(F)F)c2)o1 (stereo not given) | 9 | -32* | -1 | 0 | 3
CC1=C(C(=O)Nc2cc(C)ccc2C)C2(CCCCCC2)OC1=O | -2 | 7 | -1 | 1 | 12
CC(=O)c1ccc(NC(=S)N(CCCN(C)C)Cc2ccccc2)cc1 | 8 | 4 | -2 | 1 | 3
